By AC50 is commonly meant the concentration giving half of the maximal activity seen.

The source holds several records for some structures; these can differ, active in one and inactive in another. Active and inactive are the calls of the source. The calls were made as follows: active = hit-call score of the fitted dose curve at least 0.9, where 1 is the maximum; inactive = score below 0.9.

Tumor necrosis factor (Homo sapiens), sequence (P01375 whole entry, looked up): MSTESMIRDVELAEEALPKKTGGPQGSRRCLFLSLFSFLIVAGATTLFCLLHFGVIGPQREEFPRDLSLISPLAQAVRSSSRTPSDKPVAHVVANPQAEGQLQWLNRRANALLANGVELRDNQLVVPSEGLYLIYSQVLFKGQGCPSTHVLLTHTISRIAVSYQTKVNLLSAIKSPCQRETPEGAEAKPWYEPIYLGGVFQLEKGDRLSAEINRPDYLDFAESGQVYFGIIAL

Read-out in the test: Tumor necrosis factor (Homo sapiens) (UniProt P01375)
Put plainly: BSK_LPS_TNFa: BioMAP Diversity Plus: LPS Assay for Tumour Necrosis Factor alpha (TNFa) Biomarker Activity (AID 2283085). Particulars: primary human HUVEC with PBMC; actives raise or lower the signal. How it is done:
BSK_LPS is a cell-based, multiplexed-readout assay that uses umbilical vein endothelium and peripheral blood mononuclear cells, a human vascular primary cell co-culture, with measurements taken at 24 hours after chemical dosing in a 96-well plate.BSK_LPS_TNFa is an assay component measured in the BSK_LPS assay. It measures TNF-a antibody related to regulation of gene expression using ELISA technology.Data from the assay component BSK_LPS_TNFa was analyzed into 1 assay endpoint. This assay endpoint, BSK_LPS_TNFa, was analyzed with bidirectional fitting relative to DMSO as the negative control and baseline of activity. Using a type of binding reporter, gain or loss-of-signal activity can be used to understand changes in the signaling as they relate to the gene TNF. Furthermore, this assay endpoint can be referred to as a primary readout, because this assay has produced multiple assay endpoints where this one serves a signaling function. To generalize the intended target to other relatable targets, this assay endpoint is annotated to the cytokine intended target family, where the subfamily is inflammatory factor.
The levels of cell surface (or secreted, indicated by the prefix "s") biomarker endpoints were measured by ELISA. Overt cytotoxicity to cells in confluent adherent cultures (all systems other than the BT system) was assessed by measuring total protein levels using sulforhodamine B (SRB) staining in parallel cultures at the time of biomarker measurements, indicated as SRB endpoints. For proliferation assays for adherent cell types, individual cell types are cultured at sub-confluence and relative cell numbers quantified by SRB staining at time points optimized for each system (48 h: 3C and CASM3C systems; 72 h: BT and HDF3CGF systems; 96 h: SAg system). SRB was performed by staining cells with 0.1% SRB after fixation with 10% TCA and reading wells at 560 nm.Viability and proliferation of PBMC (T cells) was quantified by Alamar Blue reduction for the SAg and BT systems. For PBMC viability (referred to as PBMC Cytotoxicity within the assay endpoint names), cells were plated (75,000/well in a 96-well plate) and then chemical samples added for 1 h before addition of activators, SEB and TSST-1 (20 ng/mL final concentration each). Cells were incubated for 90 h. Then, Alamar Blue (20 uL/well) (Invitrogen, Cat DAL1100) was added for 6 h, and the plates were read with a fluorescence microplate reader at 546/580 nm (excitation/emission). For PBMC proliferation, cells were plated and activated as above but incubated for only 16 h prior to addition of Alamar Blue. Plates were read after 6 h.
Consider `CCOC(=O)CC(O)(CC(=O)OCC)C(=O)OCC`, for which the result was inactive.
`CCCCCCCCCCCCCC[N+](C)(C)C`: the AC50 is 11 µM (active).
`Oc1cc2ccccc2c2ccccc12`: the AC50 was 11.6 µM (active).
For the compound `Cc1cc(CCN2CCN(c3nsc4ccccc34)CC2)cc2c1NC(=O)CC2(C)C`, the AC50 is 8.98 µM (active).
On to `O=[N+]([O-])c1ccc(O)cc1`, for which the result was inactive.
On to `OCCC(F)(F)C(F)(F)C(F)(F)C(F)(F)C(F)(F)C(F)(F)C(F)(F)C(F)(F)F`, for which the outcome was inactive and the half-maximal activity concentration (AC50) was 47.6 µM (active).
`CCCCCCCCOC(=O)CCCCCCCCC(=O)OCCCCCCCC`: the outcome was inactive.
Same read-out and setting: to `CC(=O)NC1(c2cccc(F)c2)CCN(CC[C@@]2(c3ccc(Cl)c(Cl)c3)CN(c3ccccc3)C(=O)CO2)CC1` belongs “inactive”.
Take `CCc1nn(C2CCCCC2)c2cc(C3(C#N)CCC(C(=O)O)CC3)ccc12` (stereo not given): the AC50 was 0.358 µM (active).
For the compound `CCCOC(=O)c1ccc(O)cc1`, the result was inactive.
Take `CCC(C)(C)C1CCC(O)CC1` (stereo not given): the outcome was inactive.
With `c1ccc2c(c1)Cc1ccccc1-2`, the outcome was inactive.
With `Nc1cccc2c(N)cccc12`, the result was inactive.
On to `OC1CCCCC1`, for which the result was inactive.
In the case of `CCc1ccc(CCOc2ccc(CC3SC(=O)NC3=O)cc2)nc1` (stereo not given), the outcome was inactive.
`c1ccc2cc3c(ccc4ccccc43)cc2c1`: the result was inactive.
For the compound `CN1CCC[C@H]1c1cccnc1`, the outcome was inactive.
`CC(C)(C)CC(C)(C)c1ccc(O)c(-n2nc3ccccc3n2)c1`: the outcome was inactive.
Consider `CC[C@H](c1ccc(O)cc1)[C@@H](CC)c1ccc(O)cc1`, for which the concentration at half-maximal activity (AC50) was 30.6 µM (active).
Consider `ClC1=C(Cl)C(Cl)(Cl)C(Cl)=C1Cl`, for which the AC50 is 18.4 µM (active).
Still for that read-out and setting: the result for `CCCCC(CC)COC(=O)CCCCC(=O)OCC(CC)CCCC` (stereo not given) reads 3.97 µM (active); that for `CC(C)(C)c1ccc(O)c(C(C)(C)C)c1`, 13.2 µM (active).
For `CC[C@H](C)[C@@H](C(=O)O)n1sc2ccccc2c1=O`, the AC50 was 20 µM (active).
On to `NC(=O)N(O)[C@@H]1C=C[C@H](Oc2cccc(Oc3ccc(F)cc3)c2)C1`, for which the outcome was inactive.
With `CCCCCCC(=O)O`, the result was inactive.
On to `OC1CCC(C2CCCCC2)CC1` (stereo not given), for which the outcome was inactive.
Take `O=C(OCCOCCOC(=O)c1ccccc1)c1ccccc1`: the AC50 is 3.97 µM (active).
Regarding `CC(C)(C)c1cccc(C(C)(C)C)c1O`, the outcome was inactive.
Turning to `N#C[C@@H]1CC(F)(F)CN1C(=O)CNC1CC2CCC(C1)N2c1ncccn1` (stereo not given in full), the outcome was inactive.
`FC(F)(I)C(F)(F)C(F)(F)C(F)(F)C(F)(F)C(F)(F)I`: the concentration at half-maximal activity (AC50) is 20.2 µM (active) [middle of 5 runs].
In the case of `CCCCCCCCC(=O)O`, the outcome was inactive.
Still for that read-out and setting: to `CCCCCCCCCCCCN1CCCC1=O` belongs “inactive”.
Take `CC#C[C@]1(O)CC[C@H]2[C@@H]3CCC4=CC(=O)CCC4=C3[C@@H](c3ccc(N(C)C)cc3)C[C@@]21C`: the outcome was inactive.
Take `COCC(C)OCC(C)O` (stereo not given): the result was inactive.
Turning to `CCN(CC)CCNc1ccc(CNC=O)c2sc3ccc(OC)cc3c(=O)c12`, the AC50 is 17.8 µM (active).
In the case of `CN(C)C=O`, the result was inactive.
For the compound `COCC(C)O` (stereo not given), the outcome was inactive.
On to `CCCCCCCC(=O)O`, for which the outcome was inactive.
Regarding `C#C[C@]1(O)CC[C@H]2[C@@H]3CCC4=CC(=O)CC[C@@H]4[C@H]3CC[C@@]21C`, the concentration at half-maximal activity (AC50) was 4.11 µM (active).
